Test results reported in PubChem BioAssay AID1347431 (National Center for Advancing Translational Sciences (NCATS), 2020).
Screen size: about 1,200 compounds; fewer than 10 were called active. The call rests on the fitted dose curve; in most records, active means well fitted curve in the direction sought with a large enough effect; inconclusive means small, poorly fitted or top-dose-only effect, or another doubt; inactive means no such curve, though single readings can be large or run the other way. The list is a sample of the results.

Test: Confirmatory qHTS assay for inhibitors of Activation Induced Cytidine Deaminase (AID): UDG signals
Details: UDG coupled enzyme activity counter-screen; series mostly up to 115 µM
Excerpt: Assay Provider (PI) Patricia Gearhart Ph.D.
National Institute on Aging
National Institute of Health (NIH), Bethesda, MD
Assay Provider (PI) Rahul Kohli Ph.D.
Perelman School of Medicine
University of Pennsylvania, Philadelphia, PA
Activation-Induced Deaminase (AID) is a cytosine deaminase which converts cytosine into uracil within stretches of ssDNA. The presence of uracil in DNA initiates a cascade of mutagenic DNA repair to introduce point mutations and DNA double strand breaks. Specific targeting of AID to the immunoglobulin heavy chain loci (Igh) promotes mutagenesis in the antibody variable region for somatic hypermutation (SHM) or switch regions leading to class switch recombination (CSR). However, AID also plays a role in accumulating unnecessary mutations across the genome. Mis-targeting of AID results in the initiation of tumor development and leads to greater drug resistance among cancer cells when continually expressed. To identify an AID inhibitor, a small molecule library will be screened in collaboration with NCATS core facility at NIH. To confirm biological function, inhibitors will be examined in an in vitro murine B-cell activation assay and subsequent secondary validation screens. Top molecules will be further screened to identify inhibitory efficacy against a wild type primary splenocytes assay. Using these approaches, we hope to identify a small molecule with great efficacy and low toxicity for use as a molecular probe to further characterize AID's intricacies, or even as a therapeutic.
A FRET based analysis of cytosine deamination, was developed to identify potential inhibitors of AID catalytic activity. This screen has two signal output, Read 1 evaluates the AID inhibition response. The second readout (Read 2) evaluates UDG response and is uses as a counterscreen to exclude false positive inhibitors. Inhibition in AID and inactivity in the UDG signal is the desired outcome for this assay.
SEQUENCE No. (e.g., 1, 2, 3, etc.); […] (e.g., Cells, Incubation, Reagent, etc.); VALUE; DESCRIPTION
1a; Reagent; 3 uL; [4/3x] 1 uM AID/2.67 U/mL UDG
1b; Reagent; 3 uL; 2 U/mL UDG
1c; Reagent; 3 uL; 1 uM AID
2a; Compound; 46 nL; Follow-up plates (0.64 uM - 10 mM)
2b; Control; 46 nL; ATA ([…] - 10 mM)
3; Time; 10 min; incubation at room temperature
5; Time; 4 hr; incubation at room temperature
6; Reagent; 4 uL; [2x] 250 mM NaOH
7; Time; 15 sec; centrifuge at 1000 rpm
8; Time; 30 min; incubation at room temperature
9a; Detection; fluorescence (Read 1: AID); EnVision (PerkinElmer) plate reader, 540 excitation and 590 emission filters
9b; Detection; fluorescence (Read 2: UDG); EnVision (PerkinElmer) plate reader, 560 excitation and 665 emission filters
NOTES (numbers refer to sequence above)
1a; Reagents were dispensed in a medium-binding black solid-bottom Greiner plates (789176F) using a BioRptr liquid dispenser. Dispense 3 uL of [4/3x] 1 uM AID (provided by Kohli lab) and [4/3x] 2 U/mL UDG (NEB M0280L) into columns 1, 2, 5 to 48.
1b; Dispense 3 uL of [4/3x] 2 U/mL UDG into column 3.
1c; Dispense 3 uL of [4/3x] 1 uM AID into column 4.
2a; Compound (7-points [uM]: 0.64; 3.2; 16; 80; 400; 2,000; 10,000; […]) double pin-transferred (Dip Factor = 2) using the Kalypsys (Wako USA) pintool equipped with a 1536 pinhead for a final concentration range of 7.32 nM - 114 uM.
2b; 10 mM Aurintricarboxylic Acid (Sigma A1895) (ATA, 8-point, n = 2, 1:2.5 dilution in column 2) double pin-transferred (Dip Factor = 2) using the Kalypsys (Wako USA) pintool equipped with a 1536 pinhead for a [final] range of 186 nM - 114 uM.
3; Room temperature incubation.
4; Dispense 1 uL of substrate mixture from the Kohli lab [4x] […] DJC20 and [4x] 250 nM DJC23 into columns 1 to 48 .
5; Room temperature incubation.
6; Dispense 4 uL of substrate mixture [2x] 250 mM NaOH into columns 1 to 48.
7; Centrifugation step to remove bubbles.
8; Room temperature incubation
9a; Fluorescence signal (column label AID) was read using the EnVision plate reader. […]

SMILES	outcome
CCN1CCN(c2cc(C)c3cc(NC(=O)/C=C/c4cccc(Cl)c4)ccc3n2)CC1	inactive
CCOc1ccc(Nc2sc(C(=O)c3ccc(F)cc3)c(N)c2S(=O)(=O)c2ccc(C)cc2)cc1	inactive
CCc1ccccc1N(C)C(=O)c1sc2nc3n(c(=O)c2c1C)CCCCC3	inactive
COc1ccc(CNC(=O)c2cnn3c(C)c(Cc4c(F)cccc4Cl)c(C)nc23)cc1	inactive
COc1ccc(C(=O)c2cn(Cc3ccccc3F)c3ccc(F)cc3c2=O)cc1	inactive
CCCCCCSc1nc(N)c2c3c(sc2n1)CCCC3C (stereo not given)	inactive
Cc1nc2c(C(=O)NCCc3ccc(Cl)cc3)cnn2c(C)c1Cc1ccc(F)cc1	inactive
Cc1cccc(N2C(=O)N(CC(=O)C(C)(C)C)c3ccccc3S2(=O)=O)c1C	inactive
COc1ccccc1OCCn1c(C(C)Oc2ccccc2)nc2ccccc21 (stereo not given)	inactive
CCOc1ccccc1NC(=O)CN1C(=O)CC(c2ccc(OC)c(OC)c2)Sc2ccccc21 (stereo not given)	inactive
CCC(C(=O)N1CCN(c2cc(C)ccc2C)CC1)n1nc(C)n2c(cc3occc32)c1=O (stereo not given)	inactive
COc1ccc(-n2c(Cc3ccccc3)nnc2SCc2nc(-c3ccccc3C)no2)cc1	inactive
COc1ccc(N2C(=O)CSC23C(=O)N(Cc2cccc(C(F)(F)F)c2)c2ccccc23)cc1 (stereo not given)	inactive
Cc1nc2cc(-c3ccccc3)nn2c(C)c1CCC(=O)N1CCN(c2ccc(F)cc2)CC1	inactive
COc1ccc(C)cc1N(C)C(=O)c1sc2nc3n(c(=O)c2c1C)CCCCC3	inactive
Cc1oc(-c2ccccc2Cl)nc1CS(=O)CC(=O)N1CCN(c2cccc(C(F)(F)F)c2)CC1 (stereo not given)	inactive
Cc1ccc2onc(CC(=O)N3CCN(c4cc(Cl)ccc4C)CC3)c2c1	inactive
CCn1cc(C(=O)NCCc2ccc(OC)c(OC)c2)c(=O)c2cc(S(=O)(=O)N(C)C3CCCCC3)ccc21	inactive
CC(C)c1ccc(NC(=O)c2ccc3c(O)c(S(=O)(=O)c4ccccc4)c(=O)[nH]c3c2)cc1	inactive
CCn1cc(S(=O)(=O)c2ccc(C)cc2C)c(=O)c2cc(F)c(N3CCCC3)cc21	inactive
Cc1cccc(CNC(=O)c2oc3c(c2C)-c2nn(Cc4ccccc4Cl)cc2CC3)c1	inactive
COc1ccc(N2CCN(C(=O)c3cc4c(-c5ccccc5F)nn(C)c4s3)CC2)cc1	inactive
CCc1cccc(-n2c(C)nc3c(cnn3-c3ccc(Cl)cc3)c2=O)c1	inactive

SMILES	outcome
CCOc1ccc(-c2nc(CSCC(=O)N3CCN(c4cccc(C(F)(F)F)c4)CC3)c(C)o2)cc1	inactive
Cc1ccc(-n2ncc(C(=O)NCCc3ccccc3)c2C2CCN(C(=O)OC(C)(C)C)CC2)c(C)c1	inactive
CCn1cc(C(=O)NCCc2ccc(OC)c(OC)c2)c(=O)c2cc(S(=O)(=O)N3CCC(C)CC3)ccc21	inactive
COc1cc2nc(NC(=O)c3ccc(S(=O)(=O)N4CCc5ccccc54)cc3)sc2cc1OC	inactive
Cc1ccc2oc(C(=O)NCC(c3ccc(Cl)cc3)N3CCOCC3)c(C)c2c1 (stereo not given)	inactive
N=c1n(CCN2CCCCC2)c2ccccc2n1CC(O)COc1ccc(Cl)cc1Cl (stereo not given)	inactive
CCCCN(CC)CCNC(=O)c1cc2c(=O)oc3ccc(C)cc3c2s1	inactive
O=C(Nc1ccc(F)cc1F)c1ccc2c(O)c(S(=O)(=O)c3ccc(Cl)cc3)c(=O)[nH]c2c1	inactive
CCC(C(=O)Nc1cc(Cl)ccc1OC)n1nc(-c2ccccc2)ccc1=O (stereo not given)	inactive
CCCNC(=O)c1cnn2c(C)c(Cc3c(C)cc(C)cc3C)c(C)nc12	inactive
CCc1ccc(NC(=O)CSc2nccn2-c2cccc(C)c2C)cc1	inactive
Cc1c(Cl)cccc1-n1ncc(C(=O)NCc2cccs2)c1C1CCN(C(=O)OC(C)(C)C)CC1	inactive
Cc1nc2ccccc2n1CCc1nc2c3ccccc3nc(SCC(=O)Nc3ccc(C(C)C)cc3)n2n1	inactive
COc1ccc(NC(=O)c2c(NC(=O)c3ccc(Br)cc3)sc3c2CCCC3)cc1	inactive
Cc1ccccc1Cc1c(C)nc2nc(SCC(=O)NCCc3ccc(Cl)cc3)nn2c1C	inactive
COCCCNC(=O)c1oc2c(c1C)-c1nn(Cc3cccc(Cl)c3)cc1CC2	inactive
Cc1cccc(-n2c3nc(=O)[nH]c(=O)c-3cc3ccc(Cl)cc32)c1C	inactive
Cc1cc(N)c(-n2cc3c(c2-c2ccc(Br)cc2)c(=O)n(C)c(=O)n3C)cc1C	inactive
Cc1cccc(Cn2nnc3c(=O)[nH]c(C4CCCN(C(=O)c5ccc(C(C)(C)C)cc5)C4)nc32)c1 (stereo not given)	inactive
COc1ccc(CCN2CCC(CNC(=O)c3cnn(-c4cccc(Cl)c4)c3C3CCN(C(=O)OC(C)(C)C)CC3)CC2)cc1	inactive
COc1cc(NC(=O)CCc2c(C)nc3c4c(C)cc(C)nc4nn3c2C)cc(OC)c1	inactive
CCOC(=O)c1ccc(-c2ccc(/C=C(\C#N)c3nc4ccc(C)cc4[nH]3)o2)cc1	inactive
